Laboratory results published in PubChem BioAssay AID504566 (NMMLSC, 2011).
Measured potencies and affinities stand elsewhere.

These molecules were tested against Broad substrate specificity ATP-binding cassette transporter ABCG2 (Homo sapiens) (UniProt Q9UNQ0) (assay: ABCG2 efflux pump inhibitor potency, dose response, Ig-MXP3 cells, JC-1, flow cytometry, set 2 (AID 504566)). Settings: JC-1 efflux; series mostly up to 50 µM; inhibition: at the top concentration;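 active = combined score above 52, rewarding potency beyond a set limit and curve height beyond a set limit; inactive = the rest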.
Broad substrate specificity ATP-binding cassette transporter ABCG2 (Homo sapiens), sequence (Q9UNQ0 whole entry, looked up): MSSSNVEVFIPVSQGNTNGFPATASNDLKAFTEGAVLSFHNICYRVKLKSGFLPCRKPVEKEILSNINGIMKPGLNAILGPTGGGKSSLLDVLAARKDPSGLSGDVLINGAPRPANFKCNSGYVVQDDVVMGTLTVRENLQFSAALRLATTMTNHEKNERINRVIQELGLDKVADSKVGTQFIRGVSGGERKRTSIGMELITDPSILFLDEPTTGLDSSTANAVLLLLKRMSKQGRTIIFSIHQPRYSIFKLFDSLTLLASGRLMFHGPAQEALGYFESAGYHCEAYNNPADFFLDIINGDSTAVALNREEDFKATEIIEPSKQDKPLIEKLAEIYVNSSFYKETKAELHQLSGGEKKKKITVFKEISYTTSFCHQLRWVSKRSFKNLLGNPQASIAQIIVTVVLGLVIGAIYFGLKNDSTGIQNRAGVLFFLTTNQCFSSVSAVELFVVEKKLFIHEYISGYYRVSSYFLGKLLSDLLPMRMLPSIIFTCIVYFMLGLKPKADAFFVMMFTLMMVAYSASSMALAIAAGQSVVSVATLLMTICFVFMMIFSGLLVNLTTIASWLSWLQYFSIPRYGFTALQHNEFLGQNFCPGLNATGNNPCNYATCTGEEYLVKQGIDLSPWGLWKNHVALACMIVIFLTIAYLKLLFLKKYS

inhibition, inactive:
Cc1nc2cc(-c3cccs3)nn2c(N2CCN(C(=O)c3ccco3)CC2)c1C 38.8%
CC(=O)N1CCN(c2c(C)c(C)nc3cc(-c4ccc(Cl)cc4)nn23)CC1 79.4%
O=S(=O)(c1ccccc1)N1CCN(c2cc(-c3ccccc3)nc3cc(-c4cccc(Cl)c4)nn23)CC1 3.59%
